Test results: PubChem BioAssay AID1159580 (chemical genetic matrix, 2015)
Screen size: about 5,500 compounds; about 2,000 (36%) were called active. Roughly 18% stayed inconclusive and do not appear here. Rule as the data show it: active = normalized growth mostly below about 0.91 (no sharp cut-off); inconclusive = no clear call, values can overlap the other calls; inactive = mostly above about 0.92. This is one part of the list.

Experiment: chemical genetic growth profiling, strain panel (AID 1159580);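 also: tested at 20 µM; growth read once vehicle control cultures reached saturation at 30 °C; 1 = growth at the plate median or of vehicle wells; lower values mean less growth of the strain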
Settings: S. cerevisiae deletion strains, growth OD
[1] = locus YDR150W, strain NUM1, hits give low values
[2] = locus YGR078C, strain PAC10, hits give low values
[3] = locus YHR030C, strain SLT2, hits give low values
[4] = locus YMR307W, strain GAS1, hits give low values
[5] = locus YNL153C, strain GIM3, hits give low values
[6] = locus YNL322C, strain KRE1, hits give low values
[7] = locus YPL055C, strain LGE1, hits give low values

Measured: normalized growth

CCOC(=O)c1ccc(Oc2ncc(C(F)(F)F)cc2Cl)cc1
inactive: locus YAL013W, strain DEP1, hits give low values 1.04 | locus YBR229C, strain ROT2, hits give low values 0.995 | locus YDL101C, strain DUN1, hits give low values 0.957 | [1] 1 | locus YEL061C, strain CIN8, hits give low values 0.996 | [2] 0.993 | [3] 0.829 | locus YHR087W, strain rtc3, hits give low values 0.987 | locus YJR043C, strain POL32, hits give low values 0.98 | locus YJR075W, strain HOC1, hits give low values 0.917 | locus YLR039C, strain RIC1, hits give low values 0.889 | locus YLR058C, strain SHM2 (second series), hits give low values 0.975 | locus YLR085C, strain ARP6, hits give low values 1.08 | locus YLR262C, strain YPT6, hits give low values 0.862 | locus YML094W, strain GIM5, hits give low values 1.04 | locus YMR219W, strain ESC1, hits give low values 0.992 | locus YMR263W, strain SAP30, hits give low values 0.988 | [4] 0.68 | [5] 1.01 | locus YNL298W, strain CLA4 (second series), hits give low values 0.985 | [6] 0.986 | locus YNR030W, strain Alg12, hits give low values 0.974 | [7] 1.08 | locus YPL241C, strain CIN2, hits give low values 0.862 | locus YPR135W, strain CTF4, hits give low values 1.17

O=C(Cc1ccc(Cl)c(Cl)c1)N1CCCCC1CN1CCCC1 (centres undefined)
inactive: locus YAL040C, strain CLN3, hits give low values 0.982 | locus YCL061C, strain MRC1 (second series), hits give low values 1 | [1] 1.01 | locus YDR363W, strain ESC2, hits give low values 1.01 | locus YER002W, strain NOP16, hits give low values 0.999 | [2] 1.01 | locus YGR229C, strain SMI1, hits give low values 1.03 | [4] 0.999 | [5] 1.09 | locus YNL175C, strain NOP13, hits give low values 1.02 | locus YNL197C, strain WHI3, hits give low values 1.03 | locus YNL224C, strain SQS1, hits give low values 0.999 | [6] 1.05 | locus YOR083W, strain WHI5 (second series), hits give low values 1.05 | [7] 1.01

O=C(O)[C@H]1/C(=C/CO)O[C@@H]2CC(=O)N21
inactive: locus YAL021C, strain ccr4, hits give low values 0.992 | locus YAL026C, strain drs2, hits give low values 0.991 | locus YAL030W, strain snc1, hits give low values 0.992 | locus YBL061C, strain skt5, hits give low values 0.955 | locus YBR009C, strain hhf1, hits give low values 1.01 | locus YBR023C, strain chs3, hits give low values 0.978 | locus YBR171W, strain sec66, hits give low values 0.983 | locus YBR231C, strain swc5, hits give low values 1.02 | locus YBR279W, strain paf1, hits give low values 0.976 | locus YCL011C, strain gbp2, hits give low values 1.02 | locus YCL016C, strain dcc1, hits give low values 0.972 | locus YCL069W, strain vba3, hits give low values 0.986 | locus YCR088W, strain abp1, hits give low values 0.986 | locus YDL005C, strain med2, hits give low values 0.971 | locus YDL040C, strain nat1, hits give low values 0.982 | locus YDR001C, strain nth1, hits give low values 0.981 | locus YDR069C, strain doa4, hits give low values 1.01 | locus YDR137W, strain rgp1, hits give low values 0.982 | locus YDR159W, strain sac3, hits give low values 0.97 | locus YDR195W, strain ref2 0.96 | locus YDR297W, strain sur2, hits give low values 1 | locus YDR334W, strain swr1, hits give low values 0.988 | locus YDR335W, strain msn5, hits give low values 0.976 | locus YDR392W, strain spt3, hits give low values 0.883 | locus YEL003W, strain gim4, hits give low values 1 | locus YEL037C, strain rad23, hits give low values 0.985 | locus YEL061C, strain CIN8 (second series), hits give low values 0.986 | locus YER015W, strain faa2, hits give low values 0.996 | locus YER016W, strain bim1, hits give low values 0.957 | locus YER111C, strain swi4, hits give low values 0.973 | locus YER155C, strain BEM2 (second series), hits give low values 0.999 | locus YFR010W, strain ubp6, hits give low values 1.02 | locus YGL167C, strain pmr1, hits give low values 0.986 | locus YGL173C, strain kem1, hits give low values 0.997 | locus YGL227W, strain vid30, hits give low values 0.971 | locus YGL240W, strain doc1, hits give low values 1.01 | locus YGL253W, strain hxk2, hits give low values 0.959 | locus YHR013C, strain ard1, hits give low values 0.957 | locus YHR027C, strain rpn1, hits give low values 0.992 | [3] 0.964 | locus YHR079C, strain IRE1, hits give low values 0.959 | locus YHR142W, strain chs7, hits give low values 0.959 | locus YJL092W, strain hpr5, hits give low values 0.999 | locus YJL095W, strain BCK1 (second series), hits give low values 1 | locus YJL095W, strain BCK1, hits give low values 0.991 | locus YJL115W, strain asf1, hits give low values 0.983 | locus YJL129C, strain trk1, hits give low values 0.941 | locus YJL154C, strain vps35, hits give low values 0.982 | locus YJL164C, strain tpk1, hits give low values 0.993 | locus YJL166W, strain qcr8, hits give low values 1.03 | locus YJL187C, strain SWE1, hits give low values 0.995 | locus YJR066W, strain TOR1, hits give low values 0.936 | locus YKL160W, strain elf1, hits give low values 0.955 | locus YKR026C, strain gcn3, hits give low values 0.99 | locus YKR091W, strain srl3, hits give low values 0.986 | locus YLL001W, strain dnm1, hits give low values 0.984 | locus YLL026W, hits give low values 0.987 | locus YLL041C, strain sdh2, hits give low values 1.02 | locus YLR027C, strain aat2, hits give low values 1 | locus YLR113W, strain HOG1, hits give low values 0.974 | locus YLR221C, strain rsa3, hits give low values 1.01 | locus YLR258W, strain gsy2, hits give low values 1 | locus YLR262C, strain YPT6 (second series), hits give low values 1.02 | locus YLR320W, strain mms22, hits give low values 1.01 | locus YLR342W, strain FKS1, hits give low values 0.965 | locus YLR357W, strain rsc2, hits give low values 0.931 | locus YLR370C, strain arc18, hits give low values 0.972 | locus YLR384C, strain iki3, hits give low values 0.98 | locus YML120C, strain ndi1, hits give low values 0.997 | locus YMR058W, strain fet3, hits give low values 0.993 | locus YMR125W, strain sto1, hits give low values 0.954 | locus YMR129W, hits give low values 0.981 | locus YMR205C, strain PFK2, hits give low values 0.99 | locus YMR231W, strain pep5, hits give low values 0.983 | locus YNL071W, strain lat1, hits give low values 0.996 | locus YNL183C, strain NPR1, hits give low values 0.952 | locus YNL209W, strain ssb2, hits give low values 0.98 | locus YNL248C, strain rpa49, hits give low values 0.935 | locus YNL322C, strain KRE1 (second series), hits give low values 0.973 | locus YNR049C, strain mso1, hits give low values 0.972 | locus YOR001W, strain rrp6, hits give low values 1.03 | locus YOR070C, strain gyp1, hits give low values 0.994 | locus YOR080W, strain dia2, hits give low values 0.988 | locus YOR083W, strain WHI5, hits give low values 0.909 | locus YOR106W, strain vam3, hits give low values 0.952 | locus YOR231W, strain MKK1, hits give low values 0.987 | locus YOR265W, strain rbl2, hits give low values 0.993 | locus YOR270C, strain vph1, hits give low values 1 | locus YOR290C, strain snf2, hits give low values 0.986 | locus YPL051W, strain arl3, hits give low values 0.979 | locus YPL078C, strain atp4, hits give low values 0.967 | locus YPL106C, strain sse1, hits give low values 0.979 | locus YPL240C, strain hsp82, hits give low values 1.01 | locus YPL256C, strain CLN2, hits give low values 0.959
